Reference: PubChem BioAssay (Tox21)
Records with an inconclusive call do not appear. The source made the active and inactive calls. Unless noted, the call rests on the fitted dose curve.

How the values were obtained:
[1] = Nuclear factor erythroid 2-related factor 2/antioxidant responsive element (Nrf2/ARE) small molecule agonists: luciferase reporter gene qHTS assay in human keratinocytes (AID 1919969); further: nearly all actives have a fitted effect of over 35% in size; further: potency means the concentration at half of the fitted maximal effect
[2] = target: Gonadotropin-releasing hormone receptor (Homo sapiens) (UniProt P30968); assay: Human gonadotropin-releasing hormone receptor (GnRHR) small molecule agonists, calcium flux assay in GnRHR-HEK293 cells (AID 1920063); further: nearly all actives have a fitted effect of over 35% in size
Chain of Gonadotropin-releasing hormone receptor (Homo sapiens) (P30968 whole entry, looked up): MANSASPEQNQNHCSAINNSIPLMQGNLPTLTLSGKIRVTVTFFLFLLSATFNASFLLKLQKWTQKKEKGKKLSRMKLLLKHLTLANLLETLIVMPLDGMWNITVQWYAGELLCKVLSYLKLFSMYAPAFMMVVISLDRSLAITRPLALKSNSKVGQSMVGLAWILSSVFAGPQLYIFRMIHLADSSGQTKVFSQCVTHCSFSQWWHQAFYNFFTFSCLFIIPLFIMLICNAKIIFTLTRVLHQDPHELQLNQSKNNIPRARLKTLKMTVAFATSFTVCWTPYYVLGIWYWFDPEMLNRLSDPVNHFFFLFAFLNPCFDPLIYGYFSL
In short: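 Agonist mode: compounds at 15 concentrations, in triplicate, went onto calcium dye-loaded GnRHR-HEK293 cells. Intracellular calcium was then followed as 480/540 nm fluorescence at 1 s intervals over 3 min.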

[3] = target: KiSS-1 receptor (Homo sapiens) (UniProt Q969F8); assay: Human kisspeptin (KISS1R) small molecule agonists, calcium flux assay in KISS1R-HEK293 cells (AID 1920064; active means well fitted activation curve with a large enough effect in the repeat runs)
Chain of KiSS-1 receptor (Homo sapiens) (Q969F8 whole entry, looked up): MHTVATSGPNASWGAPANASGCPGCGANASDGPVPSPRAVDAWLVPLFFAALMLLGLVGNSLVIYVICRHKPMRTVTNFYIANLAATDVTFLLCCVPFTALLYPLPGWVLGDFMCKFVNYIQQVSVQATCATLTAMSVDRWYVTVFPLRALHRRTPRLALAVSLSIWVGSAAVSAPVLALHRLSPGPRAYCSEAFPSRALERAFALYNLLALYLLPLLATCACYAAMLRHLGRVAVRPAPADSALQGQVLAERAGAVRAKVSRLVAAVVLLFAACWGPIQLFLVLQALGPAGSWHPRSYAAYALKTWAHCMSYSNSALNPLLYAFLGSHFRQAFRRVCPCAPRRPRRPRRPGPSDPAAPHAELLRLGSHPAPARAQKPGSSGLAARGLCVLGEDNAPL
In short: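 Agonist mode: intracellular calcium rise tracked at 1 s intervals over 3 min (480/540 nm) immediately after compound addition to dye-loaded KISS1R-HEK293 stable cells. Each compound tested at 15 concentrations in triplicate.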

[4] = G protein-coupled receptor (GPCR) small molecule agonists, calcium flux assay: HEK293 wild type cell line counter screen (AID 1920065)
In short: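 Calcium flux counter screen: compound added in agonist mode at 15 concentrations in triplicate to dye-loaded parental HEK293 cells. Fluorescence (480/540) read kinetically for 3 min; ATP served as positive control.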

[5] = p53 small molecule agonists, cell-based qHTS assay with human liver microsomes (AID 1963577)
In short: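 Fluorescence of the beta-lactamase reporter in p53RE-bla cells, detected with LiveBLAzer substrate (2 h, room temperature, dark), served as the read-out after 16 h compound exposure at 37 C with human liver microsomes and NADPH, each 0.5 mg/mL final.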

[6] = p53 small molecule agonists, cell-based qHTS assay with rat liver microsomes (AID 1963578)
In short: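 Cells carrying a p53 response element–beta-lactamase reporter were plated and rested 5 h, then dosed with compound in DMSO plus rat liver microsomes and NADPH, each at 0.5 mg/mL final. After 16 h at 37 C, LiveBLAzer substrate was added for 2 h.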

[7] = p53 small molecule agonists, cell-based qHTS assay with human liver microsomes: qHTS cell viability counter screen (AID 1963579); further: nearly all actives have a fitted effect of over 45% in size
In short: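 Cytotoxicity counter screen: p53RE-bla, 4,000 cells/well; 5 h settle, 37 C/5% CO2; cpd + HLM 0.5 mg/mL + NADPH 0.5 mg/mL (final); 16 h, 37 C; CellTiter-Glo, 30 min RT, luminescence.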

[8] = p53 small molecule agonists, cell-based qHTS assay with rat liver microsomes: qHTS cell viability counter screen (AID 1963580); further: nearly all actives have a fitted effect of over 45% in size
In short: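 After the beta-lactamase ratio was read, CellTiter-Glo was added to the same wells and luminescence measured at 30 min; cells had been treated 16 h at 37 C with compounds, rat liver microsomes and NADPH (0.5 mg/mL final each).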

[9] = p53 small molecule agonists, cell-based qHTS assay: qHTS cell viability counter screen (AID 1963581); further: nearly all actives have a fitted effect of over 45% in size
In short: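 Counter screen read by CellTiter-Glo luminescence (ATP content, 30 min at room temperature), run in the same wells as the beta-lactamase reporter read. HCT-116 p53RE-bla cells saw compounds for 16 h at 37 C.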

[10] = p53 small molecule agonists, cell-based qHTS assay (AID 1963582; active means well fitted activation curve with a large enough effect in the signal ratio in the repeat runs, not every such curve was filed as active; the % refers to the signal ratio; further: potency means the concentration at half of the fitted maximal effect)
In short: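 Read-out is beta-lactamase FRET fluorescence after 2 h at room temperature with LiveBLAzer B/G substrate. p53 response element-bla cells were treated 16 h at 37 C with compounds in DMSO, added 5 h after seeding.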

[11] = target: 5-hydroxytryptamine receptor 2A (Homo sapiens) (UniProt P28223); assay: 5-hydroxytryptamine receptor 2A (HTR2A) small molecule antagonists, cell-based qHTS assay (AID 1963586); further: nearly all actives have a fitted effect of over 45% in size; further: potency means the concentration at half of the fitted maximal effect
Chain of 5-hydroxytryptamine receptor 2A (Homo sapiens) (P28223 whole entry, looked up): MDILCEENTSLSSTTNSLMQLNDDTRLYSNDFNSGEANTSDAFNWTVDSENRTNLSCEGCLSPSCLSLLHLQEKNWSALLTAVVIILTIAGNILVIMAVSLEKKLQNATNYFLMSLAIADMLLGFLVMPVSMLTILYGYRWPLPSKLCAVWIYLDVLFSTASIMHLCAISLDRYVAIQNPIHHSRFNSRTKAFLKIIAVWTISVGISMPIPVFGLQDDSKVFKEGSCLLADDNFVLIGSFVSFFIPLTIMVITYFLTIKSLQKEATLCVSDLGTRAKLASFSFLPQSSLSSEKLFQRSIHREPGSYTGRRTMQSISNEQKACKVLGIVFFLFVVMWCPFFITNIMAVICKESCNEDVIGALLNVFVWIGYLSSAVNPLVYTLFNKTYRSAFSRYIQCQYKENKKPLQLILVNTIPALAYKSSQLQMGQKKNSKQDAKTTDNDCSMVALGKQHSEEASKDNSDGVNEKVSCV
In short: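 CHO cells stably expressing human HTR2A were plated for 18 h at 37 C, then loaded with calcium dye for 1 h. Compounds were preincubated 5 min at room temperature before DOI (4 nM solution) was added. Kinetic fluorescence was read for 3 min.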

[12] = target: 5-hydroxytryptamine receptor 2A (Homo sapiens) (UniProt P28223); assay: 5-hydroxytryptamine receptor 2A (HTR2A) small molecule agonists, cell-based qHTS assay (AID 1963587); further: nearly all actives have a fitted effect of over 30% in size
In short: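 CHO cells stably expressing human HTR2A, plated 18 h, loaded with calcium dye 1 h at 37 C. Agonist mode: compounds added and intracellular calcium fluorescence recorded kinetically for 2 min at 1 sec intervals.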

[13] = target: Muscarinic acetylcholine receptor M1 (Homo sapiens) (UniProt P11229); assay: Cholinergic receptor muscarinic 1 (CHRM1) small molecule antagonists, cell-based qHTS assay (AID 1963588); further: nearly all actives have a fitted effect of over 40% in size
Chain of Muscarinic acetylcholine receptor M1 (Homo sapiens) (P11229 whole entry, looked up): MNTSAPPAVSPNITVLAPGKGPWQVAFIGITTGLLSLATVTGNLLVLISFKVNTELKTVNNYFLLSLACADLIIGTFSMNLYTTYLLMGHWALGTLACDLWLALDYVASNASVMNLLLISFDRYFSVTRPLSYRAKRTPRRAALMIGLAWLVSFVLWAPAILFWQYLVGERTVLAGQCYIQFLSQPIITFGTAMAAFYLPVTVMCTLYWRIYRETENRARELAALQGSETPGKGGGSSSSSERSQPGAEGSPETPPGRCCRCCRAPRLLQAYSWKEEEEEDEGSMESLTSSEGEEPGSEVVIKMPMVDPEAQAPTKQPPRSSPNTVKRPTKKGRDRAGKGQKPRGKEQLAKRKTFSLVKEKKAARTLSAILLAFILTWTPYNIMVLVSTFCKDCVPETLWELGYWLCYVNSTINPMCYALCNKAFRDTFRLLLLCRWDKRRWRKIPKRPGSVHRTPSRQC
In short: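 Compounds were tested at 15 concentrations in three independent runs. Dye-loaded CHRM1-CHO cells were exposed 5 min at room temperature before stimulation by acetylcholine added at 50nM. Intracellular calcium was read kinetically on FDSS for 3 min.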

[14] = target: Muscarinic acetylcholine receptor M1 (Homo sapiens) (UniProt P11229); assay: Cholinergic receptor muscarinic 1 (CHRM1) small molecule agonists, cell-based qHTS assay (AID 1963589); further: nearly all actives have a fitted effect of over 35% in size
In short: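 Agonist-mode calcium-flux screen: compounds at 15 concentrations, three independent runs, were pin-transferred onto dye-loaded human CHRM1-CHO cells. Fluorescence was then recorded kinetically every second over minutes.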

[15] = cAMP Responsive Elements (CRE) small molecule agonists, cell-based qHTS assay (AID 1963590)
In short: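 Agonist mode: compound added to CRE-bla HEK 293T cells (2,000/well, 18 h after plating) for 3 h at 37 C/5% CO2. Reporter activity detected via FRET beta-lactamase substrate, 2 h room-temperature loading.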

[16] = cAMP Responsive Elements (CRE) small molecule antagonists, cell-based qHTS assay (AID 1963591; active means well fitted inhibition curve with a large enough effect in the signal ratio in the repeat runs, not every such curve was filed as active; the % refers to the signal ratio)
In short: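 Antagonist mode: compounds are added alongside the adenylyl cyclase activator NKH477 (0.25 uM final) to CRE-bla HEK293T cells for 3 h. LiveBLAzer FRET substrate, 2 h at room temperature, reports bla expression.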

[17] = target: Beta-2 adrenergic receptor (Homo sapiens) (UniProt P07550); assay: Adrenergic beta2 receptor (ADRB2) small molecule antagonists, cell-based qHTS assay (AID 1963592); further: series mostly up to about 92 µM; nearly all actives have a fitted effect of over 50% in size
Chain of Beta-2 adrenergic receptor (Homo sapiens) (P07550 whole entry, looked up): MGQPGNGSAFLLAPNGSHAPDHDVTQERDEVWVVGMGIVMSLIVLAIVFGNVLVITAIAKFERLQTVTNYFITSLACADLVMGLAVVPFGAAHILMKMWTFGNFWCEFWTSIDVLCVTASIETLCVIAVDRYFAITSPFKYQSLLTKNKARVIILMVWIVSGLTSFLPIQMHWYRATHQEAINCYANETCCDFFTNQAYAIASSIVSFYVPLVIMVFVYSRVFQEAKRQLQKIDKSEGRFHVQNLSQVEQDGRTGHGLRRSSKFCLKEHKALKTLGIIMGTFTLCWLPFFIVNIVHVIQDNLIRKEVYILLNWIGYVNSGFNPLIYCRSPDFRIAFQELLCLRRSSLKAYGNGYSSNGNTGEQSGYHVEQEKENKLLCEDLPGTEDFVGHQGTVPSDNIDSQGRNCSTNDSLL
In short: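 Assay format: CHO-ADRB2 cells, 18-20hr seeding at 37C/5% CO2, then compound plus 1nM isoproterenol agonist mix for 0.5hr RT. Homogeneous time-resolved fluorescence cAMP detection after 1hr, expressed as 665/615 nm ratio.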

[18] = target: D(2) dopamine receptor (Homo sapiens) (UniProt P14416); assay: Dopamine D2 receptor (DRD2) small molecule agonists, cell-based qHTS assay (AID 1963594); further: nearly all actives have a fitted effect of over 35% in size
Chain of D(2) dopamine receptor (Homo sapiens) (P14416 whole entry, looked up): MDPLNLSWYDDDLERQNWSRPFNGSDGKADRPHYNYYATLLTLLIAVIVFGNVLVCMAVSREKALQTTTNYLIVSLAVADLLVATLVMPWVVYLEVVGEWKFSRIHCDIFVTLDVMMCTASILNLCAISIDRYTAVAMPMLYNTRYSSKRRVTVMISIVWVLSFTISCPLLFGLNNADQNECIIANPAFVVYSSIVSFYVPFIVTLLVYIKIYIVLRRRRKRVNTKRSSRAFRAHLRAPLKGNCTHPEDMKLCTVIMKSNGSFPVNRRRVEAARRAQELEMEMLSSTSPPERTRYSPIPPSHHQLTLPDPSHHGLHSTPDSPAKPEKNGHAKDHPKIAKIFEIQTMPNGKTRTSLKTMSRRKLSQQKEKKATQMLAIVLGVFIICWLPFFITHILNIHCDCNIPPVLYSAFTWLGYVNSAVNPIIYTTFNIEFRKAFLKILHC
In short: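 HEK293 cells stably expressing human DRD2, pre-treated with PDE inhibitor Ro20-1724 (0.1 mM final) and compound 10 min at room temperature, then stimulated with NKH477 (200nM […]) for 30 min. cAMP read by HTRF (665/620 nm).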

[19] = target: D(2) dopamine receptor (Homo sapiens) (UniProt P14416); assay: Dopamine D2 receptor (DRD2) small molecule antagonists, cell-based qHTS assay (AID 1963595; active means well fitted inhibition curve with a large enough effect in the signal ratio in the repeat runs, with a control signal flat; the % refers to the signal ratio; further: potency means the concentration at half of the fitted maximal effect)
In short: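 HTRF cAMP read-out at 665 and 620 nm emission (340 nm excitation). Antagonist mode: compounds were tested against 12 nM quinpirole in DRD2-HEK293 cells, with 200 nM NKH477 raising cAMP and 0.1 mM Ro20-1724 blocking its breakdown.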

[20] = target: Beta-2 adrenergic receptor (Homo sapiens) (UniProt P07550); assay: Adrenergic beta2 receptor (ADRB2) small molecule agonists, cell-based qHTS assay (AID 1963593);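 further: CHO cells stably overexpressing human ADRB2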
In short: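 CHO cells stably over-expressing ADRB2 were plated overnight at 37C, then dosed with compounds plus a stimulation mix containing 100uM IBMX and 25uM Ro-20-1724 for 0.5hr at room temperature. cAMP was measured by HTRF competition, 1hr.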

Measured: Potency

C=COCCOCCOCCOC=C
not listed: [20]
inactive: all other assays above

Oc1ccc(Sc2ccc(O)cc2)cc1
active: [1] 57.2 µM
not listed: [20]
inactive: all other assays above

CC(C)(C)OC(=O)c1cccc(N)c1
not listed: [14]
inactive: all other assays above

COC(=O)CCCCC(=O)O
inactive: all assays above

C=CC(=O)NC(C)C
not listed: [17]
inactive: all other assays above

CCCCC(=O)N(C)C
not listed: [20]
inactive: all other assays above

CC(=O)N1CCN(c2ccc(O)cc2)CC1
not listed: [20]
inactive: all other assays above

CC(C)(C)C(=O)OCOP(=O)(COCCn1cnc2c(N)ncnc21)OCOC(=O)C(C)(C)C
active: [10] 7.93 µM | [19] 13.3 µM
not listed: [13] | [16] | [20]
inactive: all other assays above

c1ccsc1
inactive: all assays above

N#CC1(O)CCCCC1
active: [1] 61.6 µM
inactive: all other assays above

CNC(=O)[C@H]1O[C@@H](n2cnc3c(NCc4cc(Cl)ccc4OCc4cc(C)no4)ncnc32)[C@H](O)[C@@H]1N
not listed: [20]
inactive: all other assays above

CCOC(=O)CN1CCCC1=O
not listed: [14]
inactive: all other assays above

COCCOCCOCCOCCO
not listed: [20]
inactive: all other assays above

COc1cc(CCC(C)=O)ccc1O
active: [11] 3.75 µM
not listed: [16]
inactive: all other assays above
